# IL-1B inflam inh: inflammasome signaling inhibition, IL-1 beta readout; THP-1 LPS/ATP IL-1B secretion, AlphaLISA, 16 h; stronger effect = lower value; activity change, % at 57.5 µM; 360,000 tested, 4.7% active; AID 743279; in the data active means activity change below about -50%; inconclusive means mostly about -30% to -49%
#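 Secreted IL-1B measured by AlphaLISA bead assay after 16 h compound exposure of THP-1 cells; compounds (final up to 57.5 uM) added 1 h before LPS (250 ng/mL) and ATP (1.25 mM) stimulation; lower signal means less secretion.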
# DT40 TDP1 CPT: DT40-hTDP1 cell growth loss with CPT | chicken DT40 Tdp1-/-;hTDP1 cells + 20 nM CPT, ATP luminescence, 48 h | Potency, µM (highest dose often 46.2 µM), for inactives: at the top dose activity change, negative = growth inhibition, most hits filed as inhibitors | 420,000 tested, 12% active | AID 686979; further: potency means the concentration at half of the fitted maximal effect; nearly all actives have a fitted effect of over 55% in size
#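 Cell growth measured by CellTiter-Glo luminescence after a minimum 48 h, 37 C compound exposure with 20 nM CPT in Tdp1-knockout DT40 cells stably expressing hTDP1, seeded 400/well; qHTS titration format.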
# Six1-Eya2 blk: Six1/Eya2 interaction inhibition; Q15475+O00167; AlphaScreen GST-Six1/His-Eya2 binding, biochemical; stronger effect = lower value; activity change, % (test concentration not listed); 360,000 tested, 0.56% active; in the data active means activity change below about -65%; inconclusive means mostly about -30% to -63%
#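 Six1/Eya2 binding was read as AlphaScreen signal after compounds were pinned into GST-Six1 plus His-tagged Eya2 (5X stock 250/500 nM) in pH 8.0 Tris/NaCl/TCEP buffer, beads added, then incubated 1 h, 37 C, dark.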
# TDP1 block: TDP1 (human) enzyme inhibition; Q9NUW8; recombinant TDP1, AlphaScreen DNA substrate cleavage; Potency, µM (titrated, usually from 130 µM), for the others: top-dose activity change, negative = inhibition, actives largely listed as inhibitors; 350,000 tested, 0.28% active; AID 485290; further: potency means the concentration at half of the fitted maximal effect; nearly all actives have a fitted effect of over 40% in size
# Target sequence (Q9NUW8 whole entry, looked up): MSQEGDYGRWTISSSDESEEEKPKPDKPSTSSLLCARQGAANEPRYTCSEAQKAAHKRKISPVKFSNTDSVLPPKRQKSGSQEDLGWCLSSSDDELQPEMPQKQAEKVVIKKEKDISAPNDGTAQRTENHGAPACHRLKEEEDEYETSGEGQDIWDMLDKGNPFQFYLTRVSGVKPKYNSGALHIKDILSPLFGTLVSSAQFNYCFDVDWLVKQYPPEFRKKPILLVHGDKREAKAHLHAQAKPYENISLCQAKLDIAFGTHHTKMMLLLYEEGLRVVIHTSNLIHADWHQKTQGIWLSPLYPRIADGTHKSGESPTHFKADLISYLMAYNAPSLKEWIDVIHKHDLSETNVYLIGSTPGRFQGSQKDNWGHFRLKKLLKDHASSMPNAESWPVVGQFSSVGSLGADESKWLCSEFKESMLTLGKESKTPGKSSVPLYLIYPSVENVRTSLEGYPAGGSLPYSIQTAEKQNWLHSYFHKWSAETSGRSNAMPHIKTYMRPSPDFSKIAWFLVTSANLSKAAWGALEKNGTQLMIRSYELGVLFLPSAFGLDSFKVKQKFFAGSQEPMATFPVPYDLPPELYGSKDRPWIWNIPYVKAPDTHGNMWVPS
#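 Signal: AlphaScreen proximity between streptavidin donor and anti-FITC acceptor beads on intact substrate. Reaction: Tdp1 1 nM, substrate 15 nM final, 5 min RT after 15 min compound preincubation.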
# CtBP-E1A inh: CtBP/E1A binding inhibition. activity change, % (no concentration beside the values). 340,000 tested, 0.49% active. AlphaScreen GST-E1A/His-CtBP binding, 1536-well; stronger effect = lower value. AID 651724; in the data active means activity change below about -65%; inconclusive means mostly about -30% to -63%
#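 AlphaScreen with 125 nM GST-E1A and 125 nM His-CtBP (5X stocks) in Tris pH 8.0, 300 mM NaCl, BSA, Tween 20, TCEP. Compounds preincubated 2 h at 37 deg C, then glutathione donor/nickel acceptor beads added for 1 h at 37 deg C in dark.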
# DT40 TDP1 no CPT: qHTS for Inhibitors of human tyrosyl-DNA phosphodiesterase 1 (TDP1): qHTS in cells in absence of CPT; 420,000 tested, 15% active; DT40 Tdp1-/- hTDP1 cells, no CPT, ATP luminescence, 48 h; AID 686978, 2013; Potency, µM (series often up to 46.2 µM), inactives show top-dose activity change, negative = growth inhibition, actives largely listed as inhibitors; further: potency means the concentration at half of the fitted maximal effect; nearly all actives have a fitted effect of over 55% in size
#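 Cells were dispensed at 400 per well, compounds added by pin tool, plates incubated ≥48 hr at 37 °C, then CellTiter-Glo added for 30 min at room temperature before luminescence reading. Line: DT40 Tdp1-/- complemented with hTDP1; camptothecin omitted.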
# Starred values were filed as active, the others as inactive; ? = inconclusive; / = not tested or not shown; [ ] = another dose, or the depositor's remark. Only some compounds are listed: those with a hit (about 18% of all), similar ones and a draw of the others. Unless noted, the call rests on the fitted dose curve; in most records, active means well fitted curve in the direction sought with a large enough effect; inconclusive means small, poorly fitted or top-dose-only effect, or another doubt; inactive means no such curve, though single readings can be large; an effect the other way counts as inactive or inconclusive. On the % scale 0 is the no-effect control and ±100 the full control effect.
SMILES,IL-1B inflam inh,DT40 TDP1 CPT,Six1-Eya2 blk,TDP1 block,CtBP-E1A inh,DT40 TDP1 no CPT
COC(=O)c1c(C(=O)OC)c(-c2ccc(OC)cc2)n2c1CS(=O)C2 (configuration not stated),-6,0%,3,/,/,12%
Cc1cc(NC(=O)CCC(=O)N(CCC(C)C)CC(=O)NCC2CCCO2)no1 (configuration not stated),39,5%,6,5%,-6,0%
Cc1nc(C(=O)Nc2ccccc2)sc1C1(C)CC(c2cccc([N+](=O)[O-])c2)=NO1 (configuration not stated),4,-28%,-16,5%,-2,-25%
CCOc1cc(CNc2ccc(N3CCCC3)cc2)cc(Cl)c1OC,-99*,2.9µM*,?,8%,-20,3.7µM*
CCOc1ccccc1OCCN1CCC(Cc2ccccc2)CC1,-4,-19%,-15,-5%,3,?
COc1ccc(NS(=O)(=O)c2cccc(C(=O)O)c2)cc1,-28,3%,1,2%,8,-3%
C/C=C1/C(=O)C[C@@H]2[C@H]3CCC4=CC(=O)CC[C@]4(C)[C@@H]3CC[C@]12C,/,?,/,11%,/,15µM*
Cc1cc(C)n(-c2nc3ccccc3nc2Nc2cccc(C)c2C)n1,/,-13%,/,-8%,/,-16%
COc1ccc(C(CCNCc2ccc(OC(C)C)cc2)c2ccccc2OC)cc1 (configuration not stated),-89*,23µM*,-10,/,/,16µM*
O=C(O)CCN1C(=O)/C(=C2\C(=O)N(Cc3ccc(F)cc3)c3ccccc32)SC1=S,9,16µM*,-4,-9%,1,15µM*
COc1ccc(NC(=O)CCc2c(C)nc3cc(-c4cccc(F)c4)nn3c2C)cc1Cl,/,16µM*,/,6%,/,13µM*
Cc1ccc(CNc2ncnc3sc(C(=O)N4CCCCC4c4cccnc4)c(C)c23)o1 (configuration not stated),/,-9%[9.04 µM],/,/,/,?
COc1ccc(-c2nc3cc(C)ccc3cc2CN(C(=O)c2ccco2)C2CC2)cc1OC,/,-6%[9.04 µM],/,/,/,?
Cc1ccccc1-c1cc(C(=O)N2CCCC2)c2ccccc2n1,-7,1%,-3,3%,10,?
Cc1nc2ccc(NC(=O)c3cccc(S(=O)(=O)N(C)c4ccccc4)c3)cc2s1,37,3.7µM*,-24,-4%,3,6.5µM*
O=C(OCc1ccccc1)N1CCC2CC1c1ccc(N3CCOCC3)cc12 (configuration not stated),-3,?,?,/,-6,?
c1ccc(C[C@H]2CN=C(Nc3ccccc3)N2CCCC2CCCCC2)cc1,-17,?,-5,2%,1,16µM*
CCc1ccc(NC(=O)Cc2ccc(-n3cccc3)cc2)cc1,-22,6%,-5,6%,-16,6%
NCCCCNS(=O)(=O)c1ccc2c(Cl)cccc2c1,/,12µM*,/,6%,/,12µM*
C[C@]12CC[C@@H]3c4ccc(O[C@@H]5O[C@H](C(=O)O)[C@@H](O)[C@H](O)[C@H]5O)cc4CC[C@H]3[C@@H]1C[C@@H](O)[C@@H]2O,0,-1%,-2,/,5,3%
O=C(O)c1ccccc1NC(=S)NC(=O)c1sc2ccccc2c1Cl,3,?,-3,3%,/,16µM*
Cc1ccccc1OCC(=O)NCC(=O)OCc1ccc2ccccc2c1,/,?,/,3%,/,16µM*
CC1CCN(Cc2nc(Cl)c3c4c(sc3n2)CCC4)CC1,-96*,18µM*,-14,-3%,/,13µM*
CC(Sc1nc(-c2ccccc2)cc(C(F)(F)F)n1)C(=O)O (configuration not stated),39,?,-6,1%,/,-1%
COc1cccc(C(=O)NNC(=O)CCc2ccccc2)c1,0,-2%,-2,3%,-6,-5%
SMILES,IL-1B inflam inh,DT40 TDP1 CPT,Six1-Eya2 blk,TDP1 block,CtBP-E1A inh,DT40 TDP1 no CPT
CN(C)CCSc1nc(-c2ccccc2)nc2c1CCCC2,-71*,12µM*,-27,1%,-2,16µM*
COc1ccc(NC(=O)C2CCC(CNS(=O)(=O)c3ccc(Br)s3)CC2)c(OC)c1 (configuration not stated),/,18µM*,/,2%,/,?
CCOC(=O)c1sc2ccccc2c1S(=O)(=O)NCc1ccc(F)cc1,/,2%,/,5%,/,4%
O=C1OCCN1C(=O)[C@H]1[C@H](c2ccc([N+](=O)[O-])cc2)C(c2cccc(Cl)c2)=NN1c1ccccc1,?,2%,-13,13%,-12,-6%
Cc1c(C(=O)NNC(=O)c2csc(N3CCOCC3)n2)oc2ccccc12,0,-21%,-5,-4%,2,-8%
COc1cccc(NC(=O)C2CCCN(c3ncnc4onc(C)c34)C2)c1 (configuration not stated),/,21µM*,/,5%,/,21µM*
CCOc1ccccc1NC(=O)C(=O)/C=C(\O)c1cc(OC)ccc1OC,76,5.8µM*,0,5%,1,5.2µM*
CC(C)(C)NC(=O)Cn1c(SCC(=O)N2CCCCCC2)nc2ccccc21,-6,-18%,-1,4%,-1,-18%
Cc1ccc(NC(=O)c2ncn(CCCNCC3CCCCC3)n2)cc1C,?,?,-2,/,1,21µM*
CCc1ccc(NC(=O)c2nc3nc(C)cc(C(F)F)n3n2)cc1,/,?,/,-7%,/,?
O=C(c1c[nH]c2ccccc12)C(O)C(c1ccccc1)N1CCOCC1 (configuration not stated),19,-20%,-6,0%,-5,?
Cc1ccc(SCC(=O)NCc2ccc(F)cc2)cc1,20,4%,-8,-1%,11,-4%
CCCNC(=O)C1CCN(S(=O)(=O)c2cccs2)CC1,4,7%,4,0%,4,9%
COC(=O)c1ccccc1NC(=O)Cn1c(=O)n(Cc2ccccc2)c(=O)c2c(C)c(C)sc21,10,2%,-19,5%,-4,-10%
C[C@@H]1O[C@@H](O[C@H]2[C@H](Oc3cc(O)c4c(c3)O[C@H](c3ccc(O)cc3)CC4=O)O[C@H](CO)[C@@H](O)[C@@H]2O)[C@H](O)[C@H](O)[C@H]1O,13,5%,-2,12%[56.1 µM],4,-17%
O=C(CCc1nc2ccccc2c(=O)[nH]1)Nc1nnc(SCc2ccccc2F)s1,27,13µM*,2,-6%,-16,16µM*
CCN(CC)C(=O)c1ccc2c(c1)N(Cc1c(F)cccc1Cl)C(=O)c1ccccc1S2,/,?,/,2%,/,?
CCOC(=O)c1ccc(NC(=S)N(CCCN2CCN(CC)CC2)Cc2cccs2)cc1,-1,?,-10,-2%,-3,18µM*
O=C(OCCN1C(=O)c2cccc3c(N4CCOCC4)ccc(c23)C1=O)c1ccc(Cl)cc1,-4,2.1µM*,1,1%,1,1.6µM*
